In the library only some 11% were active in any assay of this set; here they are far more common.
Insulin prom inh = TRM-6 insulin promoter activity inhibition; actives 0.9% (n = 130,000); AID 1273; inhibition, % at 2 µM; TRM-6 cells (human fetal islet line), insulin promoter-eGFP reporter, imaging; reporter expression induced with tamoxifen;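 active means inhibition above the mean plus 3 SD, with well images judged a real hit on visual review, cut at about 60% in these data, passing the limit was not always enough; inconclusive means inhibition over the cutoff but images rejected on review; inactive means inhibition not above the cutoff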
Insulin prom up = MIN6 insulin promoter up-regulation; MIN6 insulin promoter-GFP reporter, high-content imaging; stronger effect = higher value; z-score at 5 µM; actives 0.3% (n = 190,000); AID 1625;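 active means z-score above 3 at 5 µM with at least 500 cells counted in the well; inconclusive means wells under 500 cells, flagged as cytotoxic or low count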
Autophagy mod = modulators of autophagy; MEF GFP-LC3 puncta imaging; test concentration mostly 10 µM; calls only at 10 µM (by protocol); actives 0.98% (n = 190,000); AID 463193;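 active means percentage of spot-positive cells more than 3 SD above its plate mean, without a fluorescence outlier flag or 80% toxicity; inconclusive means no clear call, values can overlap the other calls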
L major viab = reduces viability of Leishmania major promastigotes; actives 9% (n = 200,000); resazurin fluorescence viability; inhibition, % at 10 µM; in the data active means inhibition above about 50%;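 further: promastigotes grown with compound for 44 hours at 28 °C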
WT yeast gro inh = growth inhibition of WT yeast, mitochondrial fusion screen. inhibition, % at 10 µM. actives 2.1% (n = 190,000). mitochondrial fusion phenotypic screen, WT strain; in the data active means inhibition above about 58%; tested in S. cerevisiae
Hits are given with their value; . = inactive; ? = inconclusive; / = no result given; + = active, no number.

SMILES	Insulin prom inh	Insulin prom up	Autophagy mod	L major viab	WT yeast gro inh
CC(=O)NC(=S)Nc1ccccc1N1CCCCC1	/	.	.	.	.
Cc1cccc(CS(=O)(=O)Cc2ccc(C(=O)NCc3ccco3)o2)c1	.	.	.	80	.
COc1ccc(C(=O)N2CCCC(c3nc(-c4ccc(OC)c(OC)c4)no3)C2)c(OC)c1 (stereo not given)	.	.	.	87	.
CC(=O)Nc1ccccc1-c1nnc(SCc2ccccc2Cl)[nH]c1=O	.	.	.	.	.
CCN1CCCC1CNC(=O)C(=O)NC(C)C (stereo not given)	.	/	.	.	.
COc1ccccc1C1c2c(oc3ccc(Cl)cc3c2=O)C(=O)N1c1cc(C)on1 (stereo not given)	.	/	.	.	/
CC1CN(c2nc3ccccc3cc2-c2ccccc2)CC(C)O1 (stereo not given)	.	.	.	.	78.0
CCN(CC)S(=O)(=O)c1cc(NC(=O)C(C)Nc2ccccc2N2CCOCC2)ccc1C (stereo not given)	/	.	.	70.6	.
Cc1nn(C)c(Cl)c1CN1CCC(CO)(CCOc2ccccc2)CC1	.	/	.	72	.
CC1=CC(=NOC(=O)c2cccc([N+](=O)[O-])c2)C=C(C)C1=O	.	.	.	100.2	.
O=[N+]([O-])c1ccc(/C=N/N2CCN(c3ccncc3S(=O)(=O)N3CCCCC3)CC2)cc1	.	.	.	99.3	.
Cc1cc(N2CCCCCC2)nc2ccccc12	/	.	.	90.7	.
COc1ccc(CCNC(=O)CSc2ncn[nH]2)cc1	86	.	.	.	.
COc1ccc(-c2nc(-c3ccccc3)c(-c3cc([N+](=O)[O-])ccc3C)[nH]2)cc1OC	.	/	.	65.4	.
Cc1ccc(NC(=S)N(CCN(C)C)Cc2cc3cc(C)ccc3[nH]c2=O)cc1	.	/	.	.	.
N#Cc1ccc(-c2ccco2)nc1SCC(=O)c1ccc(Cl)cc1	/	/	+	.	.
COc1cc(NC(=O)c2cccs2)ccc1NC(=O)c1cc2ccccc2o1	/	.	.	.	.
COc1cc(NC(=O)C2=C(N3CCOCC3)/C(=C\c3ccc(Cl)cc3Cl)CC2)cc(OC)c1OC	.	.	.	96.6	.
NC(=O)COc1ncnc2scc(-c3ccc(F)cc3)c12	/	.	.	.	.
COc1cc2c(cc1NC(=O)CN1CCN(S(=O)(=O)c3ccc(C)cc3)CC1)oc1ccccc12	.	.	.	.	.
Cc1cccc2c1c1ccc3c(c1n2C)C(=O)C=CC3=O	/	.	/	/	/
Cc1nn(-c2ccccc2)c(C)c1/C=N/NC(=O)c1cc(-c2ccc(Br)s2)[nH]n1	/	.	.	56	.
COc1ccccc1-c1cc(C(=O)N2CCc3ccccc3C2)c2ccccc2n1	.	.	.	100	.
COc1ccccc1Cn1cccc1C=O	/	.	+	.	.
O=C(CC(NC(=O)c1ccccc1Cl)c1ccccc1)Nc1ccc2c(c1)OCO2 (stereo not given)	.	.	.	100	.
SMILES	Insulin prom inh	Insulin prom up	Autophagy mod	L major viab	WT yeast gro inh
Cc1c(NC(=O)c2cc3c(s2)-c2ccccc2OC3)cccc1[N+](=O)[O-]	.	.	+	.	.
COc1ccc(Nc2nc(N)c([N+](=O)[O-])c(NCCO)n2)cc1	/	.	/	/	/
Cc1nc(NC(=O)CC(C)C)sc1-c1csc(Nc2ccc(Cl)cc2)n1	.	.	.	.	81
CC(=O)c1cccc(CN2CCN(C3CCCC3)C(CCO)C2)c1 (stereo not given)	/	.	.	.	.
CC1=C(OC(=O)c2ccccc2)C(C)(C)C(c2ccc(Br)cc2)OC1=O (stereo not given)	.	/	.	.	66
CCOC(=O)c1ccc(NS(=O)(=O)N2CCCCCC2)cc1	.	.	.	95	.
O=C1CC(c2ccccc2)CC2=C1CN(C1CCCCC1)CN2 (stereo not given)	/	.	.	81.5	.
CCOc1ccc(-c2nc(N)ncc2Oc2ccccc2Br)c(O)c1	.	.	.	.	92
COC(=O)c1cc(-c2ccc(Cl)cc2)n[nH]1	/	.	.	.	.
COc1cc(C(=O)Nc2cccc3cccnc23)cc(OC)c1OC	.	.	.	.	.
Cc1noc(C)c1COc1ccc(CC(=O)NCc2ccccc2)cc1	/	.	.	.	.
CC(C)C(NC(=O)C12CC3CC(CC(C3)C1)C2)C(=O)N/N=C/C1=C(N2CCOCC2)C(=C\c2ccc([N+](=O)[O-])cc2)/CC1 (stereo not given)	.	.	+	97	.
CCNc1nc(CN2CCCCC2)nc2scc(-c3ccccc3)c12	/	.	.	.	.
